Laboratory results reported in PubChem BioAssay (EPA / NIEHS).
Several values for one entry are separate records, joined by “and”; a condition that tells them apart may be missing. Identical values can stand only once. Activity calls are given as the source filed them. The calls were made as follows: active = hit-call score of the fitted dose curve at least 0.9, where 1 is the maximum; inactive = score below 0.9.

Tests used:
[1] = read-out: Monocyte Chemoattractant Protein-1 (MCP1), CCL2 (gene 6347); assay: BSK_3C_MCP1: BioMAP Diversity Plus: 3C Assay for Monocyte Chemoattractant Protein-1 (MCP1) Biomarker Activity (AID 2283017); settings: primary human endothelial cells (HUVEC); actives raise or lower the signal
In short: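 ELISA read-out of MCP-1 from human umbilical vein endothelial cell cultures harvested 24 h post-dosing. Gain or loss of signal was fitted relative to DMSO.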

[2] = read-out: Monocyte Chemoattractant Protein-1 (MCP1), CCL2 (gene 6347); assay: BSK_4H_MCP1: BioMAP Diversity Plus: 4H Assay for Monocyte Chemoattractant Protein-1 (MCP1) Biomarker Activity (AID 2283018); settings: primary human endothelial cells (HUVEC); actives raise or lower the signal
In short: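 Human umbilical vein endothelial cells (4H system) exposed to chemicals for 24 h in 96-well format. MCP-1 measured by ELISA; bidirectional fitting against DMSO, with SRB total-protein staining in parallel cultures for cytotoxicity.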

[3] = read-out: Monokine induced gamma interferon (MIG), CXCL9 (gene 4283); assay: BSK_3C_MIG: BioMAP Diversity Plus: 3C Assay for Monokine induced gamma interferon (MIG) Biomarker Activity (AID 2283021); settings: primary human endothelial cells (HUVEC); actives raise or lower the signal
In short: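 HUVEC primary endothelial cultures dosed with chemical; MIG quantified by ELISA at 24 h. Data fitted bidirectionally against DMSO control, with parallel SRB total-protein staining for cytotoxicity.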

[4] = BSK_3C_SRB: Viability Assessment in the BioMAP Diversity Plus: 3C Assay (AID 2283023); settings: primary human endothelial cells (HUVEC);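 also: fitted both ways against DMSO so a hit may be signal rise or drop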
In short: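 Absorbance at 560 nm of sulforhodamine B-stained (0.1%) total protein served as a cytotoxicity readout in human umbilical vein endothelial cells, 24 h after chemical treatment. Signal was fitted bidirectionally relative to DMSO.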

[5] = BSK_4H_SRB: Viability Assessment in the BioMAP Diversity Plus: 4H Assay (AID 2283027); settings: primary human endothelial cells (HUVEC)
In short: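 Absorbance at 560 nm of SRB-stained total protein served as the viability read-out in confluent primary human umbilical vein endothelium 24 h after chemical treatment. Curves were fitted bidirectionally against DMSO as negative control.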

[6] = BSK_BE3C_SRB: Viability Assessment in the BioMAP Diversity Plus: BE3C Assay (AID 2283028); settings: primary human bronchial epithelial cells
In short: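 Cells (human bronchial epithelial, primary) are treated with chemicals, and after 24 h the parallel cultures are fixed in 10% TCA. These are then stained with 0.1% SRB and read at 560 nm. Gain or loss of signal is fitted relative to DMSO.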

[7] = read-out: Monokine induced gamma interferon (MIG), CXCL9 (gene 4283); assay: BSK_BE3C_MIG: BioMAP Diversity Plus: BE3C Assay for Monokine induced gamma interferon (MIG) Biomarker Activity (AID 2283035); settings: primary human bronchial epithelial cells; actives raise or lower the signal;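 also: MIG protein measured by ELISA in BE3C cultures after 24 h of dosing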
In short: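 MIG level was determined by ELISA after 24 h chemical treatment of primary human bronchial epithelial cells. Values were fitted bidirectionally with DMSO as the negative control and activity baseline.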

[8] = read-out: Plasminogen activator inhibitor-1 (PAI1), SERPINE1 (gene 5054); assay: BSK_BE3C_PAI1: BioMAP Diversity Plus: BE3C Assay for Plasminogen activator inhibitor-1 (PAI1) Biomarker Activity (AID 2283037); settings: primary human bronchial epithelial cells; actives raise or lower the signal
In short: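 Primary human bronchial epithelial cells (BE3C system) exposed 24 h; PAI-1 quantified by ELISA. Parallel sulforhodamine B staining of total protein flags cytotoxicity. Bidirectional fit versus DMSO.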

[9] = read-out: Urokinase-type plasminogen activator receptor (uPAR), PLAUR (gene 5329); assay: BSK_BE3C_uPAR: BioMAP Diversity Plus: BE3C Assay for Urokinase-type plasminogen activator receptor (uPAR) Biomarker Activity (AID 2283039); settings: primary human bronchial epithelial cells; actives raise or lower the signal;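 also: uPAR protein level measured by ELISA on the cells; cells exposed to compound for one day before measurement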
In short: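 Primary human bronchial epithelial cells dosed for 24 h; uPAR quantified by ELISA with bidirectional fitting against DMSO. Overt cytotoxicity assessed in parallel cultures by SRB total-protein staining (0.1% SRB, 560 nm).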

[10] = read-out: Tissue plasminogen activator (tPA), PLAT (gene 5327); assay: BSK_BE3C_tPA: BioMAP Diversity Plus: BE3C Assay for Tissue plasminogen activator (tPA) Biomarker Activity (AID 2283041); settings: primary human bronchial epithelial cells; actives raise or lower the signal;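 also: tPA level quantified by ELISA one day after compound addition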
In short: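 Primary human bronchial epithelial cells in the BE3C system, exposed to compound for 24 h. tPA was quantified by ELISA; DMSO served as baseline, with gain or loss of signal fitted. Cytotoxicity checked in parallel cultures by SRB total-protein staining.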

[11] = read-out: Interleukin-8 (IL8), CXCL8 (gene 3576); assay: BSK_CASM3C_IL8: BioMAP Diversity Plus: CASM3C Assay for Interleukin-8 (IL8) Biomarker Activity (AID 2283042); settings: primary human coronary artery smooth muscle cells; actives raise or lower the signal;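 also: IL-8 protein level quantified by ELISA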
[12] = read-out: Human Leukocyte Antigen - DR isotype (HLADR), HLA-DRA (gene 3122); assay: BSK_CASM3C_HLADR: BioMAP Diversity Plus: CASM3C Assay for Human Leukocyte Antigen - DR isotype (HLADR) Biomarker Activity (AID 2283043); settings: primary human coronary artery smooth muscle cells; actives raise or lower the signal;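 also: cell-surface HLA-DR protein level quantified by ELISA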
[13] = read-out: Monocyte Chemoattractant Protein-1 (MCP1), CCL2 (gene 6347); assay: BSK_CASM3C_MCP1: BioMAP Diversity Plus: CASM3C Assay for Monocyte Chemoattractant Protein-1 (MCP1) Biomarker Activity (AID 2283046); settings: primary human coronary artery smooth muscle cells; actives raise or lower the signal;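 also: MCP-1 level quantified by ELISA 24 h after dosing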
[14] = BSK_CASM3C_Proliferation: Cell Proliferation Assessment in the BioMAP Diversity Plus: CASM3C Assay (AID 2283047); settings: primary human coronary artery smooth muscle cells;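 also: sub-confluent cells exposed 48 h before staining; fitted both ways against DMSO so gain or loss of cell number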
[15] = BSK_CASM3C_SRB: Viability Assessment in the BioMAP Diversity Plus: CASM3C Assay (AID 2283050); settings: primary human coronary artery smooth muscle cells
[16] = read-out: Interferon-gamma inducible Protein 10 (IP10), CXCL10 (gene 3627); assay: BSK_hDFCGF_IP10: BioMAP Diversity Plus: hDFCGF Assay for Interferon-gamma inducible Protein 10 (IP10) Biomarker Activity (AID 2283053); settings: primary human foreskin fibroblasts; actives raise or lower the signal
In short: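 Primary human foreskin fibroblasts exposed to chemicals for 24 h. IP-10 measured by ELISA; changes fitted bidirectionally against DMSO baseline.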

[17] = read-out: Interleukin-8 (IL8), CXCL8 (gene 3576); assay: BSK_hDFCGF_IL8: BioMAP Diversity Plus: hDFCGF Assay for Interleukin-8 (IL8) Biomarker Activity (AID 2283058); settings: primary human foreskin fibroblasts; actives raise or lower the signal
In short: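 Cells used are human skin primary fibroblasts. Chemical is added, cultures run 24 h, then IL-8 is quantified by ELISA, and gain or loss versus DMSO control is fitted in both directions.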

[18] = BSK_hDFCGF_Proliferation: Cell Proliferation Assessment in the BioMAP Diversity Plus: hDFCGF Assay (AID 2283059); settings: primary human foreskin fibroblasts;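 also: curves fitted for both rise and fall of signal versus DMSO baseline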
In short: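 This proliferation readout used SRB total-protein staining of human foreskin fibroblasts […], normalized to DMSO with bidirectional curve fitting.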

[19] = BSK_hDFCGF_SRB: Viability Assessment in the BioMAP Diversity Plus: hDFCGF Assay (AID 2283061); settings: primary human foreskin fibroblasts;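 also: cells exposed to compound for 24 h before the read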
In short: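 Readout is SRB absorbance at 560 nm, reflecting total protein in parallel cultures of human foreskin fibroblasts harvested 24 h after chemical dosing. Activity was fitted bidirectionally relative to DMSO.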

[20] = read-out: TIMP metallopeptidase inhibitor 1 (TIMP1), TIMP1 (gene 7076); assay: BSK_hDFCGF_TIMP1: BioMAP Diversity Plus: hDFCGF Assay for TIMP metallopeptidase inhibitor 1 (TIMP1) Biomarker Activity (AID 2283062); settings: primary human foreskin fibroblasts; actives raise or lower the signal
In short: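 Human skin fibroblasts (primary), hDFCGF system; compound exposure 24 h; TIMP-1 by ELISA; bidirectional fit vs DMSO negative control; overt cytotoxicity by SRB in parallel wells.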

Measured: AC50

Cc1c(C(N)=O)cc([N+](=O)[O-])cc1[N+](=O)[O-]
inactive: all assays above

COc1ccc(C(=O)c2ccccc2O)c(O)c1
active: [4] 12.6 µM and 13.7 µM | [8] 24.5 µM and 27.2 µM | [12] 10.9 µM and 5.66 µM | [18] 25.3 µM and 27 µM
inactive: all other assays above

C1CN(CCOCCN2CCOCC2)CCO1
inactive: all assays above

CCC[Si](OC(C)=O)(OC(C)=O)OC(C)=O
inactive: all assays above

CC(C)C1OCCN1CCOC(=O)NCCCCCCNC(=O)OCCN1CCOC1C(C)C (stereo not given)
inactive: all assays above

COc1ccccc1Oc1c(NS(=O)(=O)c2ccc(C(C)(C)C)cc2)nc(-c2ncccn2)nc1OCCO
active: [18] 20 µM and 15.3 µM
inactive: all other assays above

CC[N+](CC)(CC(=O)Nc1c(C)cccc1C)Cc1ccccc1 (tested in a mixture with another compound)
inactive: all assays above
